Source: PubChem (National Center for Advancing Translational Sciences (NCATS))
Rows were chosen to be rich in hits. Some 7.3% of all compounds tested hit in one or more screens of this group.
Vaccinia Venus: inhibitors of vaccinia virus (Venus reporter) | Vaccinia virus Venus reporter expression, fluorescence | Potency, µM (highest dose often 36.5 µM), without a hit: at the top dose activity change, negative = inhibition, usual class: inhibitors | 330,000 tested, 0.46% active; calls by dose curve; tested in A549 cells; note: potency is the fitted concentration of half-maximal effect; nearly all actives have a fitted effect of over 30% in size
HCMV inh: human cytomegalovirus inhibition. HFF cells, HCMV-luciferase reporter, 72 h; stronger effect = lower value. activity change, negative = inhibition, % at 57.5 µM. 410,000 tested, 4.5% active; in the data active = activity change below about -60%; inconclusive = no clear call, values can overlap the other calls; inactive = above about -39%
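Inhibition of viral replication was scored as loss of reporter luminescence in HFFs infected with HCMV-luciferase (MOI 1 PFU/cell) for 72 h; compounds tested at 2 doses, normalized to buffer and Salinomycin controls.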
VACV mCherry inh: vaccinia inhibition (mCherry reporter). Vaccinia virus mCherry reporter infection, fluorescence. Potency, µM (top dose mostly 36.5 µM), without a hit: at the highest dose activity change, negative = inhibition, most hits filed as inhibitors. 310,000 tested, 0.63% active; calls by dose curve; tested in A549 cells; note: potency is the fitted concentration of half-maximal effect; nearly all actives have a fitted effect of over 35% in size
HCV inh: HCV inhibition; Huh7.5.1 HCVcc-Cre infection, luciferase reporter, 44 h; Potency, µM (highest dose often 41.8 µM), for the others: at the highest dose activity change, negative = inhibition, actives largely listed as inhibitors; 340,000 tested, 3.4% active; AID 651820; active = well fitted inhibition curve with a large enough effect; inconclusive = small, poorly fitted or top-dose-only effect, or another doubt; inactive = no such curve, though single readings can be large or run the other way; note: potency is the fitted concentration of half-maximal effect
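Whole-lifecycle infectious HCVcc-Cre system; cells 1,000/well, compound then virus (~0.5 moi) added 4 h after plating, 44 h culture. Luciferase read 15 sec following 15 min substrate incubation, room temp.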
FMDV antiviral: antivirals against foot and mouth disease virus; FMDV antiviral cell-based qHTS; Potency, µM (doses to about 57.9 µM), for inactives: at the top dose activity change, negative = inhibition, actives largely listed as inhibitors; 410,000 tested, 1.2% active; AID 1159524; calls by dose curve; tested in HEK293T cells; note: read-out not given here; potency is the fitted concentration of half-maximal effect; nearly all actives have a fitted effect of over 45% in size
Starred values were filed as active, the others as inactive; i = inactive; ? = inconclusive; · = no result shown; ! = not confirmed by another sample; [ ] = another dose, or the depositor's remark. % is set by controls: 0 for no effect and ±100 for the full control effect.

SMILES	Vaccinia Venus	HCMV inh	VACV mCherry inh	HCV inh	FMDV antiviral
CC(=O)c1ccc(S(=O)(=O)N2CCN(CCOc3ccc(Br)cc3)CC2)cc1	·	?	·	?	18µM*
CCN1CCSc2ccc(C(=O)NC(C)c3ccccc3)cc21 (configuration not stated)	-2%	-12	i	·	-16%
CC(=O)c1cccc(N(C(=O)CNC(=O)c2ccco2)C(C(=O)NC2CCCC2)c2ccco2)c1 (configuration not stated)	3%	-7	-11%	3%	25%
COc1ccc(CNC(=O)Cn2c(=O)oc3cc(S(=O)(=O)NCc4ccccc4)ccc32)cc1	-27%	0	?	·	4%
CCc1ccccc1NC(=O)NC1CC2CCC(C1)N2Cc1cccs1 (configuration not stated)	-12%	-10	i	-19%	·
CC(=O)N1c2ccc(S(=O)(=O)NCC3CCC(C(=O)Nc4ccc(F)cc4)CC3)cc2CC1C (configuration not stated)	-23%	-26	-18%	·	35µM*
COc1ccc2c(c1)[C@H]1[C@H](CO2)[C@H](c2ccccc2)[C@]2(C)C(=O)N(Cc3ccc(C)cc3)CC(=O)N12	?	·	-20%	10µM*	-30%
Cc1ccc(Cl)c(OCC(=O)Nc2ccc3c(c2)OCCO3)c1	-6%	73	-13%	10µM*	61%
CCC(O)(CC)C(=O)NN(C(=O)CCl)c1ccccc1	-17%	-94*	-9%	-13%	?
Cc1ccc(N2C(=O)CSC23C(=O)N(CC(=O)Nc2ccc(C(C)C)cc2)c2ccccc23)cc1C (configuration not stated)	-24%	25	-14%	·	-23%
Cc1ccc(NC(=O)CN2C(=O)C3(SCC(=O)N3c3cccc(Cl)c3)c3ccccc32)cc1C (configuration not stated)	-7%	-65*	?	·	-11%
O=C1C2CCCN2C(c2cccs2)N1c1ccc(Cl)cc1 (configuration not stated)	·	-74*	·	1%	13%
NC(=O)c1ccc(N2CCN(S(=O)(=O)c3ccccc3)CC2)c([N+](=O)[O-])c1	2%	-90*	0%	2.8µM*	16µM*
CCOc1cccc(C2C=C(c3ccc4c(c3)OCO4)NC(c3ccc(Cl)cc3)N2)c1O (configuration not stated)	-21%	·	-9%	·	·
N#Cc1nc(-c2ccc(COc3ccccc3)o2)oc1NCc1cccnc1	-15%	-14	-7%	·	-28%
C/C(=N/NC(=O)c1ccoc1C)c1cccc(NC(=O)C(F)(F)F)c1	-11%	13	i	-6%	4%
Cc1cccc(NC(=S)N(C)Cc2cn(C)c3ccccc23)c1	-26%	-68*	-18%	-25%	6%
COc1cc(C(=O)Nc2nc3ccccc3[nH]2)ccc1OC(F)F	-24%	-14	-7%	8.9µM*	-1%
Cc1cc(C)nc(SCc2nnc(SCC(=O)N3CCCc4ccccc43)o2)n1	-12%	28	-19%	?	-16%
Cc1ccc(C)c(-c2cc(C(=O)Nc3cccnc3)c3ccccc3n2)c1	-2%	-7	i	·	0%
Cc1[nH]c2ccc(C(=O)OCCN(C)C)cc2c1C	-15%	25	·	-19%	-3%
CC(C)Cn1c(N)c(C(=O)COC(=O)c2ccccc2C(=O)c2ccccc2)c(=O)n(C)c1=O	·	-7	·	10µM*	?
CCN(C(=O)C1CCN(S(=O)(=O)c2cc(Br)cc3c2N(C(C)=O)CC3)CC1)c1cccc(C)c1	-21%	-2	-23%	·	-27%
CCCN1C2CCCC1CC(NC(=S)Nc1ccc(OC)cc1)C2 (configuration not stated)	·	-64*	·	-19%	-6%
CC(=O)N1CCOc2ccc(S(=O)(=O)NCC3CCC(C(=O)Nc4ccc(C)cn4)CC3)cc21 (configuration not stated)	-11%	-68*	-16%	?	?
SMILES	Vaccinia Venus	HCMV inh	VACV mCherry inh	HCV inh	FMDV antiviral
C=CCN(CC=C)Cc1cc(=O)oc2cc(C)cc(C)c12	-1%	-13	9%	·	-1%
Cc1cc(C)nc(/N=C(\N)Nc2cccc(OCc3ccccc3)c2)n1	·	-73*	·	?	32µM*
COc1ccc(NC(=O)CN(c2ccccc2F)S(=O)(=O)c2ccc(C)cc2)c(OC)c1	·	-31	·	11µM*	1%
Cc1cc(OCC(=O)OCC(=O)Nc2cc(S(=O)(=O)N3CCOCC3)ccc2Cl)ccc1Cl	-3%	-4	i	7%	9%
CC(C)CC(=O)NC(=S)N1CCN(c2ccc([N+](=O)[O-])cc2Cl)CC1	·	-67*	·	0%	-24%
O=C(COc1ccccc1/C=C\c1[nH]c(=O)[nH]c(=O)c1[N+](=O)[O-])Nc1ccccc1	-7%	28	i	25%	10%
O=C(C1CC1)N1CCC(Oc2cccc(C(=O)N3CCCCC3CCO)c2)CC1 (configuration not stated)	·	-3	·	7%	13%
O=C(OCc1ccccc1)c1cccc(-c2nnc(-c3ccccc3)o2)c1	·	20	·	-1%	55%
CCSc1nnc(NC(=O)CCN2C(=O)C3CCCCC3C2=O)s1 (configuration not stated)	·	0	·	10%	0%
O=C(Nc1cccc(NC(=O)c2nccc3ccccc23)c1)c1ccco1	-22%	-97*	-16%	-22%	·
O=S(=O)(c1ccccc1)N1CCN(c2ccnc3cc(Cl)ccc23)CC1	?	?	?	?	25µM*
CCOC(=O)c1c(S(=O)(=O)N2CCCCC2C)c(C)n(C)c1C (configuration not stated)	·	-39	·	20%	18%
O=C(Nc1ccc2c(c1)OCO2)Nc1ccc2c(c1)OCO2	·	-11	·	-2%	81%
COc1cccc(/C=N/Nc2snc(SC)c2C#N)c1O	7.9µM*	-98*	10µM*	?	?
COc1ccc(OC)c(-c2cc(C(=O)Nc3c(C)nn(Cc4ccc(Cl)cc4)c3C)no2)c1	·	-13	·	14µM*	?
COc1ccccc1NC(=O)CN(c1ccc([N+](=O)[O-])cc1)S(=O)(=O)c1ccccc1	-6%	-4	-9%	1%	-12%
Cc1ccc(-c2onc(C)c2C)cc1S(=O)(=O)N1CC(C)Oc2ccccc21 (configuration not stated)	-7%[7.34 µM]	?	-6%[7.34 µM]	13µM*	?
COc1ccc([N+](=O)[O-])cc1Nc1c2ccccc2nc2ccccc12	·	?	·	?	32µM*
Cc1cc(NC(=O)c2cnn3c(C(F)F)cc(-c4ccccc4)nc23)no1	·	8	·	?	-23%
CCN=c1scc(-c2ccccc2)n1/N=C/c1ccccn1	5%	·	5.6µM*	?	?
CCCCN(CC)CCNC(=O)c1cn(C)c(=O)c2c1c1ccccc1n2C	3%	-62*!	-7%	7%	3%
CCN(CC)S(=O)(=O)c1cc(-c2nnc(Nc3ccc(OC)c(C(N)=O)c3)c3ccccc23)ccc1C	?	-65*	?	·	?
O=C(CSc1nc2ccccc2nc1Cc1ccc(Cl)cc1)N1CCN(c2ccccc2F)CC1	-10%	?	-17%	·	-21%
